According to PMC13494018:
A number with no mark means an inactive call. How the calls were made is not given here.

B1: design_486_d4f32670-1303-4d79-8413-1b14cb3eff50_1067_dldesign_0_cycle1_af2pred (protein)
chain: ANAAQIKAAAQAAYKSAKEIAEEALELAKEGKKEEAEKKLKGAEKLGEIAAALAAQYGAAGDPAEGAALAKDIKEYLKEAKKELEKL
B2: design_486_d4f32670-1303-4d79-8413-1b14cb3eff50_1561_dldesign_0_cycle1_af2pred (protein)
chain: SEVEEKAKELAEKALALVKTGTGEAEAKKLLAAAPPEVVIQAIKVAAEKAKAEGPEMAAYANKLAAAANQALLEKN
B3: design_486_d4f32670-1303-4d79-8413-1b14cb3eff50_521_dldesign_0_cycle1_af2pred (protein)
chain: DAAALAARTARAIRDQAVRTVAAEEGPEAAEIARAAGEAVLAGDFEEGRRLAERVGRARAFVLSNVESIALLVEG
B4: design_486_d4f32670-1303-4d79-8413-1b14cb3eff50_1573_dldesign_0_cycle1_af2pred (protein)
chain: SLEEAKKKAKEVTEKGKEDLATLKEIAVQAAKQGQLAGAQAALNSAKVVAKATAEEVAKLVGPEAGEKALKEGEALVKEAKKEVEKAA
B5: design_486_d4f32670-1303-4d79-8413-1b14cb3eff50_565_dldesign_0_cycle1_af2pred (protein)
chain: MTEEELIQRTADANVRQVRRVAVEEGLEAGRRQLELNVKSLESVGATEIAAEMERRAEAALAEAAAELARRAAE
B6: design_486_d4f32670-1303-4d79-8413-1b14cb3eff50_1586_dldesign_0_cycle1_af2pred (protein)
chain: AEERAAAIARATLAGSLALMRTMSPEDAIRLMEVLADILLSNPLTREYGERVAELARRAREEGPAAAEEAIREGAEIGEELRAA
B7: design_486_d4f32670-1303-4d79-8413-1b14cb3eff50_819_dldesign_0_cycle1_af2pred (protein)
chain: SLEELRRKAVRKAQEAMATASKVAIAAKAAGDAATAAKANELLVKAQEALKEAVEGKNVEEALRRAEELLEEAKKLAKE
B8: design_486_d4f32670-1303-4d79-8413-1b14cb3eff50_721_dldesign_0_cycle1_af2pred (protein)
chain: MNLYESTLLVAEGAIQTAQQAAELATDPAIKAQAKELKERAQEIRDRVKARGTATNEEGQEAVRLLNQASKLLAQAK
B9: design_486_d4f32670-1303-4d79-8413-1b14cb3eff50_969_dldesign_0_cycle1_af2pred (protein)
chain: AQAERDAAARKIAAAHLNHAAKVAEALAKEAKDPKVKKKLKEAAKKAKELAKEAAKGNAAEAGEKAVEAAKLLAEARRLYEEDK
B10: design_486_d4f32670-1303-4d79-8413-1b14cb3eff50_1359_dldesign_0_cycle1_af2pred (protein)
chain: AAAAADRAFAITKATAEASMKLMETMTAESALKLGETVAAILRAMAKAYPAHAAELNALADKVEATAKAVAEAKK
B11: design_486_d4f32670-1303-4d79-8413-1b14cb3eff50_1519_dldesign_0_cycle1_af2pred (protein)
chain: DEVAKLVDETAAAARAAVAAAARTAAAGTPEQSAALSSLMVATLQAVGDAYRALTDPAEAKAAAEKARALAEELAARTAEIQA
B12: design_486_d4f32670-1303-4d79-8413-1b14cb3eff50_440_dldesign_0_cycle1_af2pred (protein)
chain: AGKEIAKKMGKAVAERLAKQAPSVAEEAKKAAEAIEKGDYEEAKKEAEKALEIGKKNPKEYKVVKAGVETLKVLADAIAAS
B13: design_486_d4f32670-1303-4d79-8413-1b14cb3eff50_1718_dldesign_0_cycle1_af2pred (protein)
chain: MSAGEIALANTRAVAKQLIAAGKELGTEEEARKKAEEAIAKVEELAKKGPAGAAEAMKITVEMMKELDKVSKAVEEAE
B14: design_486_d4f32670-1303-4d79-8413-1b14cb3eff50_1562_dldesign_0_cycle1_af2pred (protein)
chain: MEEREKVAESMKKMLDAIGEIAAAETGEEGKKMAEEAKKEVEEAAKKGLSPEEIAAVANKKAAEILKVTMAAARAK
B15: design_486_d4f32670-1303-4d79-8413-1b14cb3eff50_845_dldesign_0_cycle1_af2pred (protein)
chain: SAAEQQLQQAKGYITLANAIARDPNPTPEQLQLAKEAAQQAIKLAEQVEKAVGEKGKEVKKQAEEALAKVQALL
B16: design_486_d4f32670-1303-4d79-8413-1b14cb3eff50_788_dldesign_0_cycle1_af2pred (protein)
chain: MREEAERVRRRAEEVEELAAKASPAVAAQVRARARAARTFAEAALRSPDPELAAQAVAAAEANVEAAEQLLAADA
B17: design_486_d4f32670-1303-4d79-8413-1b14cb3eff50_394_dldesign_0_cycle1_af2pred (protein)
chain: AEANVALGKRMLEAGKKLAEETKELAKKAKKGEDKEGAKEAAKVALAFAETLELVAEGVPEIAEELKKAAKELKEAAEKALKAAKAA
B18: design_486_d4f32670-1303-4d79-8413-1b14cb3eff50_1043_dldesign_0_cycle1_af2pred (protein)
chain: AAEKEAEAARLERLMQAYVAAAMAGAARVTGNEATAAAQLAKARALDPEVAGELEAAVLADPQAALAEALERARAAEERLRALREE
B19: design_486_d4f32670-1303-4d79-8413-1b14cb3eff50_1137_dldesign_0_cycle1_af2pred (protein)
chain: MEEAEEVMRRTFELAREARELRAEAERLAKLAEESGEAAPEAAAARAKAEEKVAEARRLGEEYPGAAALAEGTLAG
B20: design_486_d4f32670-1303-4d79-8413-1b14cb3eff50_1613_dldesign_0_cycle1_af2pred (protein)
chain: AAAYKKAVAALDAVVAEAAAISEGAGLIATNIKTQGLTQGAAAKDPAEAAKIVEAALKLATDSVTKYVESSAALR
B21: design_486_d4f32670-1303-4d79-8413-1b14cb3eff50_1473_dldesign_0_cycle1_af2pred (protein)
chain: GSMAAAAAAEAARRAALLAEAQAKMNEASKAAIEATKTDPAKAKYYNEALALYQEAAALANDGSKYEEAKEKLKEGDKLMEKV
B22: design_486_d4f32670-1303-4d79-8413-1b14cb3eff50_973_dldesign_0_cycle1_af2pred (protein)
chain: DPAERAAEFRRRAEEVAAIYLAAAQANPAMAPVMAANVLATMRAWAAVWADNPAVAAAALEVGREAAARIA
B23: design_486_d4f32670-1303-4d79-8413-1b14cb3eff50_1678_dldesign_0_cycle1_af2pred (protein)
chain: AAMEEKEQRIINAAKANLELAKIALEGAPHNPELALKVLEALARRAKELAEEAKKLGLEEAEKAAKEAAEEIKKYAKEAQALL
B24: design_486_d4f32670-1303-4d79-8413-1b14cb3eff50_1537_dldesign_0_cycle1_af2pred (protein)
chain: AAAAAAARALALAEEAAAALPPDAGARVREMVRRAVALLEAGDAGAAIQTLLDAIRYGTAAARAIDPARAATVANALTRAIVAISAAA
B25: design_486_d4f32670-1303-4d79-8413-1b14cb3eff50_1336_dldesign_0_cycle1_af2pred (protein)
chain: DAAAQAKAVAEKGVELIKKADPETGKKVGELVEKGAASANAASLLLEAAQLAAEAAKKKGWTPEMRQGVHLLLLASSLAHQAAVAAA
B26: design_486_d4f32670-1303-4d79-8413-1b14cb3eff50_1569_dldesign_0_cycle1_af2pred (protein)
chain: NAQAKAFLDQGKAKMEAGKALIKEGKYEEAAAEFTRAYSYFLAAAGLARAAGDKALAAEAEKAAKEAEALAKEAKA
B27: design_486_d4f32670-1303-4d79-8413-1b14cb3eff50_897_dldesign_0_cycle1_af2pred (protein)
chain: NPQGEAAVRYAEIAARARRLAEEARAAGREELAAEFQRIAEAARAALRRAVAANVAGEDRSEELVAEAERLERELEELERRFR
B28: design_486_d4f32670-1303-4d79-8413-1b14cb3eff50_567_dldesign_0_cycle1_af2pred (protein)
chain: DTVVANALAAQLVLEAIGLAAAGNIEEALKKLREAAKVASPESAAVLEAAARTIAEEGLPPEEAVAVFNAALAVVQKNAIAAA
B29: design_486_d4f32670-1303-4d79-8413-1b14cb3eff50_760_dldesign_0_cycle1_af2pred (protein)
chain: EAEEAARRARELAERARAARDAGLADPAKANEALGVALDAMRELAEIAERYPEVAEVAREAARVAAEAATALAKQAAAYYAAQRA
B30: design_486_d4f32670-1303-4d79-8413-1b14cb3eff50_1495_dldesign_0_cycle1_af2pred (protein)
chain: AAALAAAEAKAKAYIEKVKALDPELGKKTAEAVKKGVKSTPETAAALGNEVTAAAPEEAKPYVAAAIAQAILANALS
B31: design_486_d4f32670-1303-4d79-8413-1b14cb3eff50_1479_dldesign_0_cycle1_af2pred (protein)
chain: AEATQLLSEAIDLAKEIEENKKKATPEVAKIYDEALEEANKAMNLAAKASVADAATAAKLIAEAKKELEKAKELYEKAKKLEKE
B32: design_486_d4f32670-1303-4d79-8413-1b14cb3eff50_1357_dldesign_0_cycle1_af2pred (protein)
chain: GMSEELAKELAEKVTKALAAASKAAAAALANPAVAAQANALLAQAVDYALKFQEAAKKDVEEAKKEAEKAIAAANELKALAAAA
B33: design_486_d4f32670-1303-4d79-8413-1b14cb3eff50_1679_dldesign_0_cycle1_af2pred (protein)
chain: AAAAKAKVQAAAAKALAEAKKTAAEAKTLTPEEATALLQATAADAIRQAAEYGKLDPEVAGSALVEVVKLLAEARRAVAA
B34: design_486_d4f32670-1303-4d79-8413-1b14cb3eff50_798_dldesign_0_cycle1_af2pred (protein)
chain: GVQALAAATLEAMELAKKIGANEAVRNLGAALAVAGTRHPELAPEFTKRVEELLKLAKEAAKGDKEEAAKLVAEEARKLRDAALAA
B35: design_486_d4f32670-1303-4d79-8413-1b14cb3eff50_1517_dldesign_0_cycle1_af2pred (protein)
chain: AEAEKIIKEAKALAKEAKALAAQGAALDPAIAVIAAAAAAAAASAEKMVKENGEAKAEDAKKLLEVAKTLLEQAKAALEAALAAAA
B36: design_486_d4f32670-1303-4d79-8413-1b14cb3eff50_1391_dldesign_0_cycle1_af2pred (protein)
chain: DARLKKAAELLKKHTEAVLKGPVHPEAKLATAEVAIESAQGIYKAGADDAEVKAAAKEALAAAKELKERAEKELAAAEAAAAAA
B37: design_486_d4f32670-1303-4d79-8413-1b14cb3eff50_402_dldesign_0_cycle1_af2pred (protein)
chain: ADEEKVKQAKKLAEEALRLAKEDPEKAKKKLEEAAKLAAASPAALEILLSVAGELYRINPEVGKAARQAFATAATAIV
B38: design_486_d4f32670-1303-4d79-8413-1b14cb3eff50_1615_dldesign_0_cycle1_af2pred (protein)
chain: DGYIQLAIAYANAAANRASPEVAPKLREVAELAKKGATDPEALKKAIELAKKLAKEVPEVADLLEKAVEYLKEALKAVE

Target: CD276, Q5ZPR3
Sequence (Q5ZPR3 whole entry): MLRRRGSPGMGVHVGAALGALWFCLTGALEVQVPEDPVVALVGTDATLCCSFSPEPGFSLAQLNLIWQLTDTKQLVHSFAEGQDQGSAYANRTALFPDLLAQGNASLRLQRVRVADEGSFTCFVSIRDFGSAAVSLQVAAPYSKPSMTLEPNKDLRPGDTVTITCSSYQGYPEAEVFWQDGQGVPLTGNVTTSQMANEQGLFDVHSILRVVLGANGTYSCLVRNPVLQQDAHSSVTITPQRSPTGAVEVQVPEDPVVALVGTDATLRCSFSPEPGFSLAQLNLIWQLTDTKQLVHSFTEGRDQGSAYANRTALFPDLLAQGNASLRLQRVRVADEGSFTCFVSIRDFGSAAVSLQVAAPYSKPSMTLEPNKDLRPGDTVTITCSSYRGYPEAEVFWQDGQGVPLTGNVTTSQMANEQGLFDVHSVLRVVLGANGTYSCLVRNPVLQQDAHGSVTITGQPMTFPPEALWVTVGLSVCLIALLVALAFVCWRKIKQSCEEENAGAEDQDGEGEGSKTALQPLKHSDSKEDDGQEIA

Row | Binder | binding in a display sort
1 | B1 | not found
2 | B2 | not found
3 | B3 | not found
4 | B4 | not found
5 | B5 | not found
6 | B6 | not found
7 | B7 | not found
8 | B8 | not found
9 | B9 | not found
10 | B10 | not found
11 | B11 | binds (active)
12 | B12 | not found
13 | B13 | not found
14 | B14 | not found
15 | B15 | not found
16 | B16 | not found
17 | B17 | not found
18 | B18 | binds (active)
19 | B19 | not found

Row | Binder | binding in a display sort
20 | B20 | not found
21 | B21 | not found
22 | B22 | not found
23 | B23 | not found
24 | B24 | not found
25 | B25 | not found
26 | B26 | not found
27 | B27 | not found
28 | B28 | not found
29 | B29 | not found
30 | B30 | not found
31 | B31 | not found
32 | B32 | not found
33 | B33 | not found
34 | B34 | not found
35 | B35 | not found
36 | B36 | not found
37 | B37 | not found
38 | B38 | not found
